Screens deposited in PubChem BioAssay by several laboratories.
CYP2C9 inh: inhibitors of human CYP2C9; P11712; CYP2C9 Supersomes, luciferin-H conversion, luminescence; inhibition, % at 5 µM; hit rate 20% among 96,000;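 active = blocking of liver enzyme CYP2C9 beyond about 50% at 5 µM, limit read from the data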
Target sequence (P11712 whole entry, looked up): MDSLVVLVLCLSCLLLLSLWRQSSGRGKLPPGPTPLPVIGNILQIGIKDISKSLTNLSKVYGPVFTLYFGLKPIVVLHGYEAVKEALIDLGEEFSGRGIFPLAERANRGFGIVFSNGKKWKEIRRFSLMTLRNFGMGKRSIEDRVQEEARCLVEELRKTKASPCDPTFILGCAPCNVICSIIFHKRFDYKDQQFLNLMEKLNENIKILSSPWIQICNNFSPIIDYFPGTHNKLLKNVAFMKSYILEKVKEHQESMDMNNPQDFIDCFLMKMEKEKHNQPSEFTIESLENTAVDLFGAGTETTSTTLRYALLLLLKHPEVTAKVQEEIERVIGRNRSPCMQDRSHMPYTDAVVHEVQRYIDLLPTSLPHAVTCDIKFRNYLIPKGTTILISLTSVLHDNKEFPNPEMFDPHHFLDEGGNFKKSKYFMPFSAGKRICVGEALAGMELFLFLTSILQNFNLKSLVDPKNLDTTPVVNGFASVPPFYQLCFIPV
Measles CPE: protection of cells from measles virus. Measles virus-infected cells, CPE protection, absorbance. hit rate 1.5% among 140,000. AID 841. protection (pct of control), % at 4 µM; in the data active = protection mostly above about 24%, no sharp cut-off; inactive = mostly below about 26%
CYP2C19 activ: increases human CYP2C19 enzyme activity; P33261; recombinant CYP2C19, luciferin-H EGE luminescence; stronger effect = higher value; 0 = fully inhibited enzyme, 1 = untreated enzyme; activation factor at 5 µM; 96,000 tested, under 10 active;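 active = activation factor of at least 2 at 5 µM in the primary screen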;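 note: 0 = wells with 2.5 mM tranylcypromine and 1 = vehicle-only wells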
CYP2C19 inhib: inhibitors of human CYP2C19 | hit rate 21% among 96,000 | inhibition, % at 5 µM | P33261 | CYP2C19 Supersomes, luciferin-H EGE luminescence, 30 min;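 active = CYP2C19 inhibition above a set limit at 5 µM in the primary screen, cut at about 50% in these data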;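 note: plate controls were negative control wells for no effect and 2.5 mM tranylcypromine positive control for full effect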
CYP2C9 act: activators of human CYP2C9 | recombinant CYP2C9, luciferin-H conversion, luminescence; stronger effect = higher value; factor 1 = untreated enzyme, 0 = blocked | hit rate 1.4% among 96,000 | activation factor at 5 µM | AID 1024 | P11712;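 active = activation factor of 2 or more for CYP2C9 at a 5 µM dose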;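 note: 0 = sulfaphenazole-blocked wells and 1 = vehicle-only wells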
* hit, by the source's call; / = no result given. Compounds with a hit are over-represented: about 22% of the library has one in this group of screens.

SMILES	CYP2C9 inh	Measles CPE	CYP2C19 activ	CYP2C19 inhib	CYP2C9 act
CO/N=C(\c1nonc1N)N1CCN(c2ccc(Cl)cc2[N+](=O)[O-])CC1	76*	10	0.2	77*	0.2
COc1ccc(CC(=O)n2nc(-c3ccccc3)nc2NCc2ccco2)cc1	56*	2	0.8	24	0.4
Cc1cc(Oc2ccccc2)nc(OCC#N)n1	2	2	0.7	32	1
Cc1ccc(-c2noc(=O)n2CC(=O)Nc2ccc(S(=O)(=O)NC3CC3)cc2)cc1	93*	3	0.6	45	0.1
Cc1ccc(NC(=O)Cn2cccc2)cc1Cl	4	2	0.5	52*	1
C=CCn1c(=O)c2ccccc2n2c(SCC(=O)NCCc3ccccc3)nnc12	29	8	0.5	51*	0.7
CCc1nnc(NS(=O)(=O)c2ccc(NC(=S)NC(=O)c3ccc(OC)cc3)cc2)s1	/	14	/	/	/
Cc1ccc(N2CC(C(=O)N3CCN(c4ccccc4)CC3)CC2=O)cc1 (centres undefined)	-3	10	1	5	1
COc1ccc(C)cc1NC(=O)C1CCCN(S(=O)(=O)c2cnc[nH]2)C1 (centres undefined)	62*	31	0.4	64*	0.4
CC(=O)Nc1ccc(SCC(=O)OCC(=O)NC(=O)NCc2ccco2)cc1	66*	4	0.8	20	0.3
CCC(C)N=CC1=C(O)CC(c2ccccc2)CC1=O (centres undefined)	45	17	0.5	52*	0.5
CC(C)(C)OC(=O)NCCc1nnc(SCc2ccc(Cl)cc2Cl)o1	75*	14	0.4	60*	0.2
Cc1ccc(NC(=S)NCc2ccccn2)cc1	69*	3	0.7	32	0.3
Cc1nn(Cc2nc(-c3cccs3)no2)c(C)c1Br	46	3	0.2	75*	0.5
O=C1CCCc2c1cc(-c1ccccc1)n2-c1ccccc1	16	28	0.9	15	0.8
CCn1c(CSc2nc(C)cc(C)n2)nnc1SCC(=O)Nc1nc(-c2ccccc2)cs1	-32	17	1	4	1.3
O=C1CC(N2CCN(c3cccc(C(F)(F)F)c3)CC2)C(=O)N1c1ccccc1 (centres undefined)	18	22	1.1	-8	0.8
Cc1ccc(Cn2c(Cc3ccccc3)nc3ccccc32)cc1	44	6	0.6	41	0.6
CCc1cc2c(=O)c(-n3cnc4ccccc43)coc2cc1O	-15	1	0.7	34	1.1
CCCC(=O)Nc1ccc(Nc2ccccc2)cc1	/	9	/	/	/
CC(C)C(=O)N(Cc1ccccc1)c1ccccn1	-18	11	0.8	22	1.2
CC1CCCN(C(=O)CN2C(=O)c3ccccc3C2=O)C1 (centres undefined)	5	14	1	-4	1
CCOC(=O)c1[nH]nc(N)c1NC(=O)c1ccc(Cl)cc1Cl	/	28	/	/	/
O=C(CSc1ccccc1)N1CCc2ccccc21	20	13	0.1	94*	0.8
O=C(NCCCn1ccnc1)c1ccc(Br)o1	34	4	0.4	59*	0.7
SMILES	CYP2C9 inh	Measles CPE	CYP2C19 activ	CYP2C19 inhib	CYP2C9 act
CCOC(=O)C1CCN(C(c2cc3ccc(C)c(C)c3[nH]c2=O)c2nnnn2C2CCCCC2)CC1 (centres undefined)	90*	7	0.2	80*	0.1
O=C(CN1CCN(c2ccccn2)CC1)Nc1ccc(Cl)c(C(F)(F)F)c1	5	18	1	4	0.9
COc1ccccc1N(CC(=O)NCc1cccnc1)S(C)(=O)=O	-9	22	0.7	28	1.1
COc1cccc(NC(=O)CSCC(=O)Nc2ccccc2)c1	78*	3	0.4	60*	0.2
COc1ccccc1Nc1ncccc1C(=O)NCc1ccccc1	24	2	0.8	15	0.8
CC1CCc2nn(CC(=O)Nc3c(F)cc(F)cc3Br)cc2C1 (centres undefined)	62*	20	0.6	43	0.4
O=S(=O)(c1ccc(S(=O)(=O)N2CCCN(Cc3ccccc3)C2)cc1)N1CCCCCC1	74*	6	0.3	72*	0.3
CC(C)n1c(C(=O)OCC(=O)NCc2ccc3c(c2)OCO3)cc2occc21	59*	23	0.9	12	0.4
CNC(=O)c1ccc(OCc2ccccc2)c(OC)c1	31	76*	0.7	28	0.7
O=c1oc(-c2ccccc2NS(=O)(=O)c2ccc3ccccc3c2)nc2ccccc12	/	39	/	/	/
Cc1cccc(C)c1N(CC(=O)Nc1cc(Cl)ccc1Oc1ccccc1)S(C)(=O)=O	66*	13	1	-4	0.3
O=C(Oc1ccccc1OC(=O)N1CCOCC1)N1CCOCC1	-4	4	0.9	8	1
COc1cccc(-c2csc(NC(=O)C3CC3)n2)c1	24	9	0.9	13	0.8
CS(=O)(=O)N(CC(=O)Nc1ccc2c(c1)OCO2)Cc1ccccc1	48	4	0.3	70*	0.5
O=C(C1CC(c2ccc(F)cc2)=NO1)N1CCN(Cc2ccccc2)CC1 (centres undefined)	17	1	0.8	22	0.8
Cc1c(C(=O)Nc2ccccc2[N+](=O)[O-])csc1-c1ccccc1	/	9	/	/	/
COc1ccc(S(=O)(=O)CCC(=O)N(C)c2ccc(OC)cc2OC)cc1	/	14	/	/	/
CCOC(CNC(=O)c1ccc2c(c1)nc(C)n2-c1cccc(F)c1)OCC	/	15	/	/	/
CCc1cccc(C)c1NC(=O)CO/N=C(\C)c1cc2ccccc2o1	/	8	/	/	/
COc1ccc(C2Nc3ccc4ccccc4c3-c3c2c(=O)oc2ccccc32)cc1 (centres undefined)	83*	4	0.9	12	0.2
Cc1cc(NC(=O)Cn2nnc3sc4c(c3c2=O)CCC(C(C)(C)C)C4)no1 (centres undefined)	57*	7	0.7	32	0.4
Cc1cnn(C(=O)c2cc(-c3ccccc3)nc3ccccc23)c1	23	7	0.8	19	0.8
O=C(NCCCN1CCCCC1)C1(S(=O)(=O)c2ccc(Cl)cc2)CC1	8	4	1.1	-8	0.9
N#Cc1c(N)n(CCNC(=O)c2ccccc2)c2nc3ccccc3nc12	/	5	/	/	/
COc1cc(NC(=O)CSc2nc3ccccc3n2-c2ccccc2)c(C)cc1[N+](=O)[O-]	/	8	/	/	/
CNc1oc(-c2ccc(OCc3ccccc3)cc2)nc1C#N	-124	6	1.1	-8	2.2*
Cc1cc(C)nc(SCc2ccc(C(=O)NNC(=O)Nc3cccc(Cl)c3)cc2)n1	/	13	/	/	/
